According to PubChem BioAssay (Tox21):
Records with an inconclusive call do not appear. The source made the active and inactive calls. Unless noted, calls come from the whole dose curve; as a rule, active = well fitted curve in the direction sought with a large enough effect in the repeat runs; inconclusive = weak or mixed curves; inactive = no such curve, though single readings can be large; an effect the other way counts as inactive or inconclusive.

How the values were obtained:
[1] = qHTS assay to identify small molecule antagonists of the retinoid-related orphan receptor gamma (ROR-gamma) signaling pathway - cell viability counter screen (AID 1159520); note: % is set by controls: 0 for no effect and ±100 for the full control effect; nearly all actives have a fitted effect of over 50% in size
Method in brief: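 Tet-on ROR gamma CHO cells (1,000/well) were plated 4 hr, given compounds in DMSO for 2 hr at 37 C, then induced with 1 uM final doxycycline for 16 hr. Viability was read as ATP by CellTiter-Glo luminescence after 30 min.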

[2] = target: Nuclear receptor ROR-gamma (Homo sapiens) (UniProt P51449); assay: qHTS assay to identify small molecule antagonists of the retinoid-related orphan receptor gamma (ROR-gamma) signaling pathway (AID 1159521; note: nearly all actives have a fitted effect of over 50% in size; note: potency is the fitted concentration of half-maximal effect;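 for activity change, negative = inhibition: CHO cells with doxycycline inducible ROR-gamma driving an RORE luciferase reporter; top concentration of the series differs between compounds; % is set by controls: 0 for no effect and ±100 for the full control effect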)
Method in brief: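 Readout: ONE-Glo luciferase luminescence, 30 min at room temperature. System: Tet-on RORγ CHO, RORE-LUC. Sequence: compound 2 h, doxycycline 1 uM final, 16 h at 37 C.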

[3] = qHTS assay to identify small molecule agonists of the AP-1 signaling pathway - cell viability counter screen (AID 1159525; calls by dose curve; note: nearly all actives have a fitted effect of over 55% in size)
Method in brief: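 ME-180 AP-1-bla, 2500 cells/well, Opti-MEM + 0.5% dialyzed FBS; overnight 37 °C; cpd 15-pt titration, 5 h 37 °C; CellTiter-Glo 30 min RT; luminescence read; normalised to TOAB and DMSO controls.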

[4] = qHTS assay to identify small molecule agonists of the AP-1 signaling pathway (AID 1159526; calls by dose curve; note: % is set by controls: 0 for no effect and ±100 for the full control effect)
[5] = target: Retinoic acid receptor RXR-alpha (Homo sapiens) (UniProt P19793); assay: qHTS assay to identify small molecule agonists of the RXR signaling pathway (AID 1159527; calls by dose curve; note: nearly all actives have a fitted effect of over 35% in size; note: potency is the fitted concentration of half-maximal effect; for activation: % is set by controls: 0 for no effect and ±100 for the full control effect)
Method in brief: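 Reporter activation is measured as beta-lactamase activity via FRET substrate cleavage (emission 460/530 nm) in HEK 293T cells expressing an RXR-alpha-driven bla construct, following 16 hr compound exposure at 37 C.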

[6] = qHTS assay to identify small molecule agonists of the RXR signaling pathway - cell viability counter screen (AID 1159529); note: series mostly up to about 77 µM; % is set by controls: 0 for no effect and ±100 for the full control effect; nearly all actives have a fitted effect of over 50% in size
Method in brief: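 Tox21 10K compounds were tested for cytotoxicity against GeneBLAzer RXR-alpha HEK 293T cells grown in 2% charcoal-stripped FBS. Exposure lasted 16 hr at 37 C, 5% CO2; viability read by CellTiter-Glo luminescence.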

[7] = qHTS assay to identify small molecule antagonists of the retinoid acid receptor (RAR) signaling pathway - cell viability counter screen (AID 1159551); note: % is set by controls: 0 for no effect and ±100 for the full control effect; nearly all actives have a fitted effect of over 35% in size
Method in brief: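 Retinol-stimulated (1 uM final) C3RL4 cells, compound 6 h, 37 C; readout CellTiter-Glo luminescence (ATP) after 30 min RT incubation.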

[8] = qHTS assay to identify small molecule antagonists of the retinoic acid receptor (RAR) signaling pathway (AID 1159552; note: % is set by controls: 0 for no effect and ±100 for the full control effect; nearly all actives have a fitted effect of over 50% in size)
Method in brief: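 Overnight-plated C3RL4 reporter cells get compound, then retinol to 1 uM final; plates sit 6 hr at 37 C, 5% CO2. A luciferase reagent is added and light output recorded after 30 min at room temperature.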

[9] = qHTS assay to identify small molecule antagonists of the estrogen related receptor (ERR) signaling pathway - cell viability counter screen (AID 1224818);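 note: series mostly up to about 46 µM; viability measured after 17.5 h of compound exposure; % is set by controls: 0 for no effect and ±100 for the full control effect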
Method in brief: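 After a 6 h pre-incubation, ERR cells were dosed by pin tool with compounds, positive/negative controls or DMSO alone. Following 17.5 h at 37 C and 30 min with CellTiter-Fluor, fluorescence was recorded.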

[10] = qHTS assay to identify small molecule agonists of the vitamin D receptor (VDR) signaling pathway - cell viability counter screen (AID 743224)
Method in brief: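 Plated VDR-bla cells (4 h, 37C) received compound, incubated 16 h, then LiveBLAzer substrate 2 h RT; CellTiter-Glo added afterwards, luminescence read at 30 min.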

Retinoic acid receptor RXR-alpha (Homo sapiens), sequence (P19793 whole entry, looked up): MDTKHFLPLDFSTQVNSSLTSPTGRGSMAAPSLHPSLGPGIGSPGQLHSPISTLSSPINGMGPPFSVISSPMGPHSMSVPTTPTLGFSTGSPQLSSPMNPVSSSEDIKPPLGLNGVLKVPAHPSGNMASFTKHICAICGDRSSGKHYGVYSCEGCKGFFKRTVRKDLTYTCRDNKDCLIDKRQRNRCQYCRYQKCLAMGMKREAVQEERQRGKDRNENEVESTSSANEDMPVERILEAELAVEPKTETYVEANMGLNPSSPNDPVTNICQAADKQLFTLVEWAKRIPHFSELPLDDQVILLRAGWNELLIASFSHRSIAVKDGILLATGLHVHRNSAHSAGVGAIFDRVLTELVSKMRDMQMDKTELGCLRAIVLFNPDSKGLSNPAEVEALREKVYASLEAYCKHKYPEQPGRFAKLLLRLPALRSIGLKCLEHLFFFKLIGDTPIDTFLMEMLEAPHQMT

CC1(C)[C@H](C(=O)OCc2cccc(Oc3ccccc3)c2)[C@@H]1C=C(Cl)Cl
inactive: Potency [1] | Potency [2] | Potency [3] | Potency [4] | Potency [5] | Potency [6] | Potency [7]

O=C1OCc2ccccc21
inactive: Potency [1] | Potency [2] | Potency [3] | Potency [4] | Potency [5] | Potency [6] | Potency [7]

O=C(O)CN(CCCN(CC(=O)O)CC(=O)O)CC(=O)O
inactive: activity, negative = cytotoxicity [1] 3.4% [at 19 µM] | activity change, negative = inhibition [2] -18.7% [at 19 µM] | viability change, negative = cytotoxic [3] -3.53% [at 15.8 µM] | activation [4] 3.51% [at 15.8 µM] | activation [5] 0.262% [at 15.8 µM] | activity change, negative = cytotoxicity [6] -1.37% [at 15.8 µM] | activity change, negative = cytotoxicity [7] 0.537% [at 19 µM]

Cc1cccc(C)c1C
inactive: Potency [1] | Potency [2] | Potency [3] | Potency [4] | Potency [5] | Potency [6]

Cc1ccc2n[nH]nc2c1
inactive: Potency [1] | Potency [2] | Potency [3] | Potency [4] | Potency [5] | Potency [6]

C=Cc1ccncc1
inactive: Potency [1] | Potency [2] | Potency [3] | Potency [4] | Potency [5] | Potency [6] | Potency [7] | Potency [8]

CCCC(C)C=O (stereo not drawn)
inactive: Potency [1] | Potency [2] | Potency [3] | Potency [4] | Potency [5] | Potency [6] | Potency [7]

C1=CCCC1
inactive: Potency [1] | Potency [2] | Potency [3] | Potency [4] | Potency [5] | Potency [6] | Potency [7] | Potency [8]

C=CC(C)(C)O
inactive: Potency [1] | Potency [2] | Potency [3] | Potency [4] | Potency [5] | Potency [6] | Potency [7]

O=[N+]([O-])c1ccc(CO)cc1
inactive: Potency [1] | Potency [2] | Potency [3] | Potency [4] | Potency [5] | Potency [6] | Potency [8]

CCn1c2ccccc2c2ccccc21
inactive: Potency [1] | Potency [2] | Potency [3] | Potency [5] | Potency [8]

Cc1ccc(N=Nc2c(O)ccc3ccccc23)c(C)c1
inactive: Potency [1] | Potency [2] | Potency [3] | Potency [4] | Potency [6] | Potency [8]

CCCCNc1ccc(NCCCC)c2c1C(=O)c1ccccc1C2=O
inactive: activity, negative = cytotoxicity [1] -0.683% [at 19 µM] | activity change, negative = inhibition [2] -8.88% [at 19 µM] | viability change, negative = cytotoxic [3] -8.5% [at 15.8 µM] | activation [5] 10.8% [at 15.8 µM] | activity change, negative = cytotoxicity [6] 10.1% [at 15.8 µM] | activity change, negative = cytotoxicity [7] 0.361% [at 19 µM] | activity, negative = inhibition [8] -19% [at 19 µM]

CCOC(=O)C1=NN(c2ccc(Cl)cc2Cl)C(C)(C(=O)OCC)C1 (stereo not drawn)
inactive: Potency [1] | Potency [3] | Potency [5] | Potency [6] | Potency [7] | Potency [8]
active: Potency [2] 30.6 µM

COc1cc2ncnc(Nc3cccc(Cl)c3)c2cc1OC
inactive: activity, negative = cytotoxicity [1] -2.63% [at 19 µM] | activity change, negative = inhibition [2] -11.5% [at 19 µM] | viability change, negative = cytotoxic [3] -9.86% [at 15.8 µM] | activation [5] -15.1% [at 15.8 µM] | activity change, negative = cytotoxicity [6] -0.839% [at 15.8 µM] | activity change, negative = cytotoxicity [7] 0.617% [at 19 µM] | Potency [9]

CCOC=C(C(=O)OCC)C(=O)OCC
inactive: Potency [1] | Potency [2] | Potency [3] | Potency [5] | Potency [6] | Potency [7] | Potency [8]

Brc1cc(Br)cc(Br)c1
inactive: Potency [1] | Potency [2] | Potency [3] | Potency [4] | Potency [6]

C=C(C)C1CCC(C)CC1O (stereo not drawn)
inactive: Potency [1] | Potency [2] | Potency [3] | Potency [4] | Potency [5] | Potency [7]

NC(=O)C1CO1 (stereo not drawn)
inactive: Potency [1] | Potency [2] | Potency [3] | Potency [5] | Potency [7] | Potency [8]

Clc1cccc(Cl)n1
inactive: Potency [1] | Potency [2] | Potency [3] | Potency [5] | Potency [6] | Potency [7]

CC(C=O)c1ccccc1 (stereo not drawn)
inactive: Potency [1] | Potency [2] | Potency [3] | Potency [4] | Potency [5] | Potency [6] | Potency [8]

O=c1cc[nH]cc1
inactive: Potency [1] | Potency [2] | Potency [3] | Potency [4] | Potency [6] | Potency [7]

CCc1cccc(C)c1N(C(=O)C(=O)O)C(C)COC (stereo not drawn)
inactive: Potency [1] | Potency [2] | Potency [3] | Potency [5] | Potency [6] | Potency [8]

CCN(CC)c1ccc(C=O)cc1
inactive: Potency [1] | Potency [2] | Potency [3] | Potency [4] | Potency [6] | Potency [7] | Potency [8]

Cc1ccc(C=O)cc1
inactive: Potency [1] | Potency [2] | Potency [3] | Potency [5] | Potency [6] | Potency [7]

Nc1ccc(Cl)c([N+](=O)[O-])c1
active: Potency [2] 38.6 µM
inactive: Potency [1] | Potency [3] | Potency [5] | Potency [6] | Potency [7] | Potency [8]

[Cl][Eu]([Cl])[Cl]
inactive: Potency [1] | Potency [2] | Potency [3] | Potency [5] | Potency [6] | Potency [7]

Cc1c(Cl)c(=O)oc2cc(O)ccc12
inactive: Potency [1] | Potency [2] | Potency [3] | Potency [6]

[Cl][Dy]([Cl])[Cl]
inactive: Potency [1] | Potency [2] | Potency [3] | Potency [6] | Potency [7]

C=COCCCC
inactive: Potency [1] | Potency [2] | Potency [3] | Potency [4] | Potency [6] | Potency [7] | Potency [8]

Cc1c[nH]c(=O)[nH]c1=O
inactive: Potency [1] | Potency [2] | Potency [3] | Potency [4] | Potency [6] | Potency [8]

C=C(C)CCO
inactive: Potency [1] | Potency [2] | Potency [3] | Potency [5] | Potency [6]

c1ccc2occc2c1
inactive: Potency [1] | Potency [2] | Potency [3] | Potency [6] | Potency [9]
active: Potency [10] 49 µM | Potency [5] 12.3 µM

Nc1ccc2c(S(=O)(=O)O)cccc2c1S(=O)(=O)O
inactive: Potency [1] | Potency [2] | Potency [3] | Potency [5] | Potency [6] | Potency [7] | Potency [8]
